Structures are written as SMILES. Several values for one entry are separate records, joined by “and”; a condition that tells them apart may be missing. Equal values may be shown once. About 83,000 compounds went through this panel and 20% of them were active in at least one assay; those are over-represented in the sample as a whole.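 Values shown are percent growth following 48 h exposure of cells in 96-well plates to a single concentration of compound; below 10 was considered active.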 Activity calls are given as the source filed them.

38 compounds from PubChem BioAssay (NCI) can be followed below.

For this experiment, the system named is MCF7 breast. The experiment can be described thus: NCI-60 one-dose screen, 48 h (100 = growth as untreated, 0 = no growth, -100 = all killed). Particulars: 10 µM unless noted.
As for `C=C(CO)C(=O)OC1CC(=C)C2CC(O)C(C)C2C2OC(=O)C(=C)C12` (stereo not drawn), the growth is 73.2% [100 µM] (inactive) and -86.7% [100 µM] (active).

Take `COc1ccc2c(c1)C(OC)C1c3c(cc4c(c3-2)OCO4)CCN1C` (stereo not drawn): the growth was -76.9% [100 µM] (active) and -70% [100 µM] (active).

Consider `COC(=O)[C@]1(C)CCC[C@@]2(C)[C@@H]3C[C@@H]4[C@H]5C[C@@]3(CC[C@@H]21)C[C@@]45C`, for which the growth was -81% [100 µM] (active) and -80% [100 µM] (active).

In the case of `C=C1C(=O)OC2CC1C(OC(=O)/C=C/c1ccccc1)C/C(C)=C/CC/C(C)=C/CCC2(C)O` (stereo not drawn), the growth is -76% [100 µM] (active) and -30% [100 µM] (active).

Consider `CCOc1cc2c(cc1O)/C(=N\OC)C[C@@H]1[C@@H]2CC[C@]2(C)[C@@H](O)CC[C@@H]12`, for which the growth was 0.562% [100 µM] (active) and -100% [100 µM] (active).

Take `COc1ccc2nc3c4c(nccc4c2c1)-c1ncccc1C3=O`: the growth is -82% [50 µM] (active) and -100% [50 µM] (active).

`O=C(/C=C/c1ccccc1)CCC1C(=O)c2ccccc2C1=O`: the growth was 48% [100 µM] (inactive) and 57.5% [100 µM] (inactive).

Turning to `CC1=CC[C@@H]2[C@@H](CC[C@@]2(C)O)C(C)(C)[C@H]1CC[C@@H]1[C@@]2(C)CCC(=O)C(C)(C)O[C@@H]2CC[C@]1(C)O`, the growth was -36.8% [100 µM] (active) and -100% [100 µM] (active).

Turning to `O=C(CCc1ccccc1)ON1C(=S)NC(c2ccccc2)(c2ccccc2)C1=S`, the growth was -45.8% [100 µM] (active) and 5.76% [100 µM] (active).

As to `O=C(O)CCCOc1cc(-c2ccccc2F)nc2cc3c(cc12)OCO3`, the growth was 9.31% [100 µM] (active) and -50% [100 µM] (active).

On to `Cc1cc(O)c2c(c1)C(=O)C(c1c(C)cc3c(c1O)C(=O)C1OC1C3=O)=CC2=O` (stereo not drawn), for which the growth was -64.5% [100 µM] (active) and -90% [100 µM] (active).

Turning to `CCOC(=O)C1C(C(C)C)C2(C#N)C(=N)OC1(C)C2(C#N)C#N` (stereo not drawn), the growth was 2.36% [100 µM] (active) and -41% [100 µM] (active).

With `Cc1ccc(NC(=S)C#N)cc1Cl`, the growth was -25.7% [100 µM] (active) and -100% [100 µM] (active).

For the compound `COc1c(/C=C/C=O)cc2c(c1OC)OCO2`, the growth is -30% [100 µM] (active) and -83.3% [100 µM] (active).

Regarding `CC1=CC[C@@H]2[C@@H](CC[C@@]2(C)O)C(C)(C)[C@H]1CC[C@@H]1[C@@]2(C)CC[C@@H](O)C(C)(C)O[C@@H]2CC[C@]1(C)O`, the growth was -12.8% [100 µM] (active) and -70.8% [100 µM] (active).

For `Cc1c2c(c(C)c3c[n+](C)ccc13)Oc1ccccc1O2`, the growth was -33.4% [100 µM] (active) and -100% [100 µM] (active).

As to `Fc1cccc(F)c1C1SCc2nc3cc4ccccc4cc3n21` (stereo not drawn), the growth is -28.9% [100 µM] (active) and -2.13% [100 µM] (active).

On to `CCOC(=O)COc1cc(-c2ccccc2F)nc2cc3c(cc12)OCO3`, for which the growth was 42.6% [100 µM] (inactive) and 19.5% [100 µM] (inactive).

For `CC(C)(C)N/N=C(/Cc1nc2c3c(ccc2[nH]c1=O)C(=O)c1ccccc1C3=O)C(=O)NC1=C(Cl)C(=O)c2ccccc2C1=O`, the growth was 6.76% [100 µM] (active) and -75.9% [100 µM] (active).

For the compound `C=CCO/N=C/c1cc(NC(=S)c2ccoc2C)ccc1Cl`, the growth is -83.2% [100 µM] (active) and -45% [100 µM] (active).

Consider `CC1OC(OC2C(OC3CCC4(C)C(CCC5(C)C4CC=C4C6CC(C)(C)CCC6(C(=O)O)CCC45C)C3(C)CO)OCC(O)C2O)C(O)C(O)C1O` (stereo not drawn), for which the growth is -88% [100 µM] (active) and -90.5% [100 µM] (active).

Turning to `CC1=C(C2=C(C)C(=O)C(=O)c3cc(C)ccc32)c2ccc(C)cc2C(=O)C1=O`, the growth was -55.4% [100 µM] (active) and -100% [100 µM] (active).

Take `COc1ccc(OC)c(Cc2cnc3nc(N)nc(N)c3c2C)c1`: the growth is 3.33% [100 µM] (active) and -100% [100 µM] (active).

In the case of `N=C1C(=N)c2ccccc2-c2ccccc21`, the growth was 30.7% [100 µM] (inactive) and 0.817% [100 µM] (active).

With `Cc1ccc(/C=N/Nc2cc(C)c3cccc(C)c3n2)s1`, the growth is -73.1% [100 µM] (active) and -100% [100 µM] (active).

Take `S=C1NC2=C(COc3ccccc32)C(c2ccc(Cl)cc2)N1` (stereo not drawn): the growth is -4.81% [100 µM] (active) and -100% [100 µM] (active).

On to `CC1(C=O)CCC23COC4(CCC5C6(C)CCC(OC7OCC(OC8OC(CO)C(O)C(OC9OC(CO)C(O)C(O)C9O)C8OC8OCC(O)C(O)C8O)C(O)C7OC7OC(CO)C(O)C(O)C7O)C(C)(C)C6CCC5(C)C4(C)CC2O)C3C1` (stereo not drawn), for which the growth was -68.6% [100 µM] (active) and -39.6% [100 µM] (active).

For `On1c(-c2ccccc2)nc2ccccc2c1=S`, the growth is 6.65% [100 µM] (active) and -68.9% [100 µM] (active).

For the compound `CC1(C)CCC2(C(=O)O)C(O)CC3(C)C(=CCC4C5(C)CCC(OC6OCC(O)C(O)C6OC6OCC(O)C(O)C6OC6OCC(O)C(OC7OC(CO)C(O)C(O)C7O)C6O)C(C)(C)C5CCC43C)C2C1` (stereo not drawn), the growth is 76.4% [100 µM] (inactive) and 25.5% [100 µM] (inactive).

Take `CCOc1ccc(NC(=O)/C(=N\N)C(C(=O)OC)c2nc3ccc(Cl)cc3[nH]c2=O)cc1` (stereo not drawn): the growth is 73% [100 µM] (inactive) and 60.5% [100 µM] (inactive).

Take `COc1ccc2c(c1)C(N)=C(c1ccccc1)C2=O`: the growth is 57.4% [100 µM] (inactive) and 16.6% [100 µM] (inactive).

Regarding `Cn1c(COC(=O)NC2CCCCC2)c(COC(=O)NC2CCCCC2)c2ccc3cc(Cl)c(Cl)cc3c21`, the growth is -78.6% [100 µM] (active).

As to `CN1CCc2cc3c(c4c2C1C(O)c1ccccc1-4)OCO3` (stereo not drawn), the growth was -24.6% [100 µM] (active) and -58.3% [100 µM] (active).

Take `C=c1c2ccccc2oc2nc3[nH]c(N)c(C#N)c(N)c3c(=N)c12`: the growth is 25.6% [100 µM] (inactive) and 0.562% [100 µM] (active).

As for `O=Cc1ccc(-c2ccc(-c3ccc(CO)s3)o2)s1`, the growth is -23.2% [100 µM] (active) and -100% [100 µM] (active).

Turning to `CC1=C(Cl)C[C@@H](/C(C)=C\Cl)O[C@@]1(O)C(Br)Br`, the growth is 19.3% [100 µM] (inactive) and -76.7% [100 µM] (active).

`C=C(C)C1CC2(C)C(C)CC(O)CC2C(OC(=O)C=C(C)C)C1O` (stereo not drawn): the growth was 5.38% [100 µM] (active) and 25.4% [100 µM] (inactive).

Turning to `COc1ccc(Nc2nc3ccc(C(F)(F)F)cc3nc2C(=O)O)cc1`, the growth was -31.5% [100 µM] (active) and -100% [100 µM] (active).
